± gives the standard deviation.
Tested on: MILI (PIWIL2) piRISC loaded with L1MC piRNA (26 nt);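 further: 1 nM active piRISC with 0.1 nM target library at 33 °C single turnover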
Assay: pre-steady-state target cleavage rate (min^-1); guide: L1MC piRNA 5'p-UAACUAAAUACUAUGCAAGCUGUAGG; higher = faster piRNA-guided slicing of the target
Settings: auxiliary factor: none (no GTSF1)
Summary of the method: (§1)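 At 33 °C in HEPES–potassium acetate buffer, a transcribed, DNA-blocked target RNA library […] was exposed for 0–8 or 0–960 min to 1 nM active affinity-purified piRISC carrying a single synthetic guide, with or without 500 nM GTSF1 partner protein. Uncleaved targets were sequenced and normalised to depth and to weakly complementary targets. With three trials pooled and k3 capped at 0.0001 min^-1, a burst-and-steady-state fit produced the pre-steady-state cleavage rate.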

Sequence	pre-steady-state target cleavage rate
UCCUCCUACUGCUUGCAUAGUAAUUAGUUA	0.00554 ± 0.0017
UCCUGCUACAGCAUGCAUAGUUUUUAGUUA	0.00396 ± 0.0036
UCCUCCUACUCCUUGCAUAGUAUUUAGUAA	0.00285 ± 0.0024
UCCUCCUACAGCUUGCUAAGUAUUUAGUUA	0.00586 ± 0.0019
UCCUGGAUGUCCUUGCAUAGUAGUUAGUUA	0.00421 ± 0.002
UCCUGGAUGAGCUUGCAUAGUAUUUAGUUU [g2:g21:cont:t1U]	0.0146 ± 0.0035
UCCUCCAUCAGCUUGCAUAGUAUUUAGUUA	0.00673 ± 0.002
UCCUGGAUCAGCUUGCUUAGUAUUUAGUUA	0.0092 ± 0.0031
UCCUCGAUCAGCUUGCAUAGUAUUUAGUAA	0.00809 ± 0.0023
UCCUGCUACAGGAUGCAUAGUAUUUAGUAA	0.00446 ± 0.0019
UCCUGGAACAGCUUGCUUAGUAUUUAGUUA	0.00723 ± 0.0021
UCCUGGAUCAGGUAGCAUAGUAUUUAGUUA	0.00574 ± 0.0022
UCCUGGUACAGCUGGCAUAGUAUUUAGUUA	0.0121 ± 0.0031
UCCUGGAAGUGCUUGCAUAGUAUUUAGUUA	0.00836 ± 0.0022
UCCUGGUACAUGCUUGCAUAGUAUUUAGUUA	0.00627 ± 0.0036
UCCUCCUACAGCUUGCUUUGUAUUUAGUUA	0.00401 ± 0.0023
UCCUCCUACAGCUUGCAUUGUAUUUUGUUA	0.00327 ± 0.0022
UCCUGGAACAGCUUGCAUAGUAUUUAGUUA [g2:g23:cont:t1A]	0.0103 ± 0.0024
UCCUGGAUGUCGACGCAUAGUAUUUAGUUA	0.00381 ± 0.0021
UCCUGGAUCAGCUAGGAUAGUAUUUAGUUA	0.00609 ± 0.0017

Sequence	pre-steady-state target cleavage rate
UCCUCCUACAGCUUGGUUAGUAUUUAGUUA	0.00996 ± 0.0021
UCCUGGUACAGCUUGCAAAGUAUUAAGUUA	0.00406 ± 0.0027
UCCUGCUACAGCUUGCAUAGUAUUUAGGUUA	0.00346 ± 0.0028
UCCUGCUACAGCAUGCAUAGUAUUAAGUUA	0.00346 ± 0.0032
UCCUGGAACUCCUUGCAUAGUAUUUAGUUA	0.00487 ± 0.0017
UCCUGGAUGUCGCUGCAUAGUAUUUAGUUA	0.00769 ± 0.0026
UCCUGGAUCAGGUUGCAUAGUAUUUAGUAA	0.00858 ± 0.0024
UCCUGGUACAGCUUGCACAGUAUUUAGUUA	0.0127 ± 0.0032
UCCUCCUAGAGCUUGGAUAGUAUUUAGUUA	0.00594 ± 0.0019
UCCUGGAACAGCUUGGAUAGUAUUUAGUAA	0.00431 ± 0.0019
UCCUGGAUCAGCAUGCAAAGUAUUUAGUUA	0.0074 ± 0.0018
UCCUGGAUCAUGCUUGCAUAGUAUUUAGUUA	0.00983 ± 0.0024
UCCUGGAACAGCUCGCAUAGUAUUUAGUUA	0.00773 ± 0.0031
UCCUGGAUCAGCAUGCAUAGUAUUUAGUUA	0.0108 ± 0.0031
UCCUGGAACAGCUUGCAUAGUAAAUAGUUA	0.0034 ± 0.0027
UCCUGGAUGUCCUGGCAUAGUAUUUAGUUA	0.00414 ± 0.0026
UCCUGGAUCAGGUUGCAUACUAUUUAGUUA	0.00331 ± 0.0025
UCCUGGAACACCUUGCAUUGUAUUUAGUUA	0.00474 ± 0.0027
UCCUGGAUGUCCUUGUAUAGUAUUUAGUUA	0.0121 ± 0.0026
UCCUGGAUGUGGUUGCAUAGUAUUUAGUAA	0.0105 ± 0.0041

Tested on: EfPiwi piRISC loaded with L1MC piRNA (26 nt)
Assay: pre-steady-state target cleavage rate (min^-1); auxiliary factor: 500 nM Ephydatia muelleri Gtsf1; guide: L1MC piRNA 5'p-UAACUAAAUACUAUGCAAGCUGUAGG; MIWI and MILI are mouse PIWI proteins and EfPiwi is from a freshwater sponge; tags in brackets are library labels; higher = faster piRNA-guided slicing of the target
Settings: not given
Summary of the method: as §1

Sequence	pre-steady-state target cleavage rate
UCCUCCUACUGCUUGCAUAGUAAUUAGUUA	0.0119 ± 0.0043
UCCUGCUACAGCAUGCAUAGUUUUUAGUUA	0.00363 ± 0.0018
UCCUCCUACUCCUUGCAUAGUAUUUAGUAA	0.00518 ± 0.0033
UCCUCCUACAGCUUGCUAAGUAUUUAGUUA	0.00593 ± 0.0039
UCCUGGAUGUCCUUGCAUAGUAGUUAGUUA	0.00555 ± 0.0031
UCCUGGAUGAGCUUGCAUAGUAUUUAGUUU [g2:g21:cont:t1U]	0.0356 ± 0.0098
UCCUCCAUCAGCUUGCAUAGUAUUUAGUUA	0.0155 ± 0.005
UCCUGGAUCAGCUUGCUUAGUAUUUAGUUA	0.0228 ± 0.0071
UCCUCGAUCAGCUUGCAUAGUAUUUAGUAA	0.00989 ± 0.0033
UCCUGCUACAGGAUGCAUAGUAUUUAGUAA	0.00317 ± 0.0021
UCCUGGAACAGCUUGCUUAGUAUUUAGUUA	0.0181 ± 0.005
UCCUGGAUCAGGUAGCAUAGUAUUUAGUUA	0.00369 ± 0.0035
UCCUGGUACAGCUGGCAUAGUAUUUAGUUA	0.0113 ± 0.0038
UCCUGGAAGUGCUUGCAUAGUAUUUAGUUA	0.00537 ± 0.0019
UCCUGGUACAUGCUUGCAUAGUAUUUAGUUA	0.0077 ± 0.0034
UCCUCCUACAGCUUGCUUUGUAUUUAGUUA	0.0093 ± 0.0052
UCCUCCUACAGCUUGCAUUGUAUUUUGUUA	0.00442 ± 0.0027
UCCUGGAACAGCUUGCAUAGUAUUUAGUUA [g2:g23:cont:t1A]	0.0806 ± 0.018
UCCUGGAUGUCGACGCAUAGUAUUUAGUUA	0.00545 ± 0.0032
UCCUGGAUCAGCUAGGAUAGUAUUUAGUUA	0.00257 ± 0.002

Sequence	pre-steady-state target cleavage rate
UCCUCCUACAGCUUGGUUAGUAUUUAGUUA	0.0149 ± 0.006
UCCUGGUACAGCUUGCAAAGUAUUAAGUUA	0.00292 ± 0.0026
UCCUGCUACAGCUUGCAUAGUAUUUAGGUUA	0.00526 ± 0.0014
UCCUGCUACAGCAUGCAUAGUAUUAAGUUA	0.00828 ± 0.0024
UCCUGGAACUCCUUGCAUAGUAUUUAGUUA	0.0352 ± 0.009
UCCUGGAUGUCGCUGCAUAGUAUUUAGUUA	0.00471 ± 0.0025
UCCUGGAUCAGGUUGCAUAGUAUUUAGUAA	0.00537 ± 0.0021
UCCUGGUACAGCUUGCACAGUAUUUAGUUA	0.0505 ± 0.015
UCCUCCUAGAGCUUGGAUAGUAUUUAGUUA	0.0312 ± 0.0067
UCCUGGAACAGCUUGGAUAGUAUUUAGUAA	0.00371 ± 0.002
UCCUGGAUCAGCAUGCAAAGUAUUUAGUUA	0.0037 ± 0.0031
UCCUGGAUCAUGCUUGCAUAGUAUUUAGUUA	0.0911 ± 0.025
UCCUGGAACAGCUCGCAUAGUAUUUAGUUA	0.0171 ± 0.0048
UCCUGGAUCAGCAUGCAUAGUAUUUAGUUA	0.12 ± 0.026
UCCUGGAACAGCUUGCAUAGUAAAUAGUUA	0.00589 ± 0.0023
UCCUGGAUGUCCUGGCAUAGUAUUUAGUUA	0.0055 ± 0.0047
UCCUGGAUCAGGUUGCAUACUAUUUAGUUA	0.00262 ± 0.0019
UCCUGGAACACCUUGCAUUGUAUUUAGUUA	0.00411 ± 0.0026
UCCUGGAUGUCCUUGUAUAGUAUUUAGUUA	0.00424 ± 0.0024
UCCUGGAUGUGGUUGCAUAGUAUUUAGUAA	0.11 ± 0.056

— the supplement of paper PMC10338343
